# High-throughput results from PubChem.
# G9a inh: blocks human histone lysine methyltransferase G9a. G9a H3K9 monomethylation, AlphaScreen, 2 h. 350,000 compounds, 8.8% hits. AID 504332. Potency, µM (doses to about 102 µM), for inactives: at the highest dose activity, negative = inhibition, hits mostly inhibitors. Q96KQ7; further: on the % scale 0 is the no-effect control and ±100 the full control effect; nearly all actives have a fitted effect of over 75% in size
#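 Methyltransferase reactions run at room temperature for 2 h (20 nM enzyme, 500 nM biotin-H3K9 peptide, 20 uM SAM) after a 15 min compound preincubation; product detected by AlphaScreen beads and anti-H3K9me1 antibody.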
# BAZ2B block: blocks human BAZ2B; 360,000 compounds, 4.4% hits; Potency, µM (doses to about 114 µM), without a hit: top-dose activity change, negative = inhibition, hits mostly inhibitors; AID 504333; AlphaScreen BAZ2B-H3K14Ac peptide displacement; further: on the % scale 0 is the no-effect control and ±100 the full control effect; nearly all actives have a fitted effect of over 60% in size
#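 In this displacement format the biotinylated H3(5-23) peptide acetylated at Lys14 serves as ligand at 50 nM, with BAZ2B at 50 nM in PBS pH 7.4 containing 0.01% Tween-20. Donor and acceptor beads are 10 ug/mL final.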
# 12-LOX inh: ALOX12 (human) lipoxygenase inhibition; P18054; purified 12hLO, xylenol orange hydroperoxide absorbance; Potency, µM (titrated, usually from 108 µM), for inactives: at the top dose activity change, negative = inhibition, actives largely listed as inhibitors; 580,000 compounds, 1.1% hits; AID 1671190; further: on the % scale 0 is the no-effect control and ±100 the full control effect
#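 Purified human 12hLO (150 nM final) in 25 mM Hepes, 0.01% Triton X-100, pH 7.0 was preincubated 15 min at room temperature with compound. Then 40 uM arachidonic acid was added, 30 min. Hydroperoxide was read by Fe-XO absorbance ratio 573/405 nm.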
# PLK1 PBD inh: PLK1 (human) polo-box domain binding inhibition | P53350 | Plk1 PBD binding of FITC phosphopeptide, fluorescence polarization | Potency, µM, for the others: max response, negative = inhibition, most hits filed as inhibitors | 360,000 compounds, 2.8% hits | AID 720504; further: series mostly up to about 57 µM; on the % scale 0 is the no-effect control and ±100 the full control effect; nearly all actives have a fitted effect of over 65% in size
# JMJD2A Tudor: blocks the human JMJD2A Tudor domain; O75164; AlphaScreen JMJD2A-Tudor / H3K4me3 peptide binding; Potency, µM (series often up to 114 µM), for the others: top-dose activity change, negative = inhibition, most hits filed as inhibitors; 390,000 compounds, 4.4% hits; AID 504339; further: on the % scale 0 is the no-effect control and ±100 the full control effect; nearly all actives have a fitted effect of over 50% in size
# Target sequence (O75164 whole entry, looked up, the tested form may be a part): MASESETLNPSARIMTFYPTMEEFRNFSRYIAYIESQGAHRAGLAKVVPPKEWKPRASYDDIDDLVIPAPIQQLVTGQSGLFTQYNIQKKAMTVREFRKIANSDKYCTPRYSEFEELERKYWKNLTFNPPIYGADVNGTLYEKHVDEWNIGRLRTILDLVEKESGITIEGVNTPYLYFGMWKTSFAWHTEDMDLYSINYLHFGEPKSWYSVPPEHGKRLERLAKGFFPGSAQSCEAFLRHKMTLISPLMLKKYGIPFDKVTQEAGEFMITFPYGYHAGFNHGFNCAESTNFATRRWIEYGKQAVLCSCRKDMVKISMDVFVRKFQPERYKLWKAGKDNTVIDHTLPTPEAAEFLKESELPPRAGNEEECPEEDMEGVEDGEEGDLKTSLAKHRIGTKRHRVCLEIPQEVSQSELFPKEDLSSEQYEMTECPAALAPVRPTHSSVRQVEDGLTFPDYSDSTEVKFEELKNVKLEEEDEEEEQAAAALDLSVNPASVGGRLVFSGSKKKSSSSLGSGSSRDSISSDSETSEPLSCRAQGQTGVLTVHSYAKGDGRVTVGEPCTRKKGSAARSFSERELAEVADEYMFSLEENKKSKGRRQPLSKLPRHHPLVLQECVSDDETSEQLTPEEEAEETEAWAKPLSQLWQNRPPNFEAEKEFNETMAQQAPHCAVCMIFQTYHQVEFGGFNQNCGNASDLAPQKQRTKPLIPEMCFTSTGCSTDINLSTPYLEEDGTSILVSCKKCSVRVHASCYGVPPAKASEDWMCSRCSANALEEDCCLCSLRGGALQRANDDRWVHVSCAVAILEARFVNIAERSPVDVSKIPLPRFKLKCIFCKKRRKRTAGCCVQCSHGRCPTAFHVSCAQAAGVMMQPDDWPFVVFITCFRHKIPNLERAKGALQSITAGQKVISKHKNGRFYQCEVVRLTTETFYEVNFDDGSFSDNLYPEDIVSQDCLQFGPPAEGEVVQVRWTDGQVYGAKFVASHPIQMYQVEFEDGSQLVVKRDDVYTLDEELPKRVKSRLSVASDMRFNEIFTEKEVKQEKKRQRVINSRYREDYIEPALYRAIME
# HP1b chromo inh: blocks HP1-beta chromodomain binding to methylated histone tails; P83916; AlphaScreen HP1-beta / biotin-H3K9me3 peptide binding; Potency, µM (doses to about 114 µM), for the others: at the highest dose activity change, negative = inhibition, actives largely listed as inhibitors; 390,000 compounds, 0.56% hits; AID 540317; further: nearly all actives have a fitted effect of over 70% in size
#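 HP1-beta protein (50 nM final) preincubated 30 min at room temperature with biotinylated H3(1-18)K9me3 peptide (50 nM) in PBS pH 7.4, 0.01% Tween-20, then compound added for 30 min. AlphaScreen streptavidin donor/nickel chelate acceptor beads (10 ug/mL final), 30 min dark, luminescence read.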
# An asterisk follows results filed as active; i = inactive; ? = inconclusive; · = no result shown; [ ] = another dose, or the depositor's remark. Shown are actives, neighbours in structure and some others; about 9% of the full set was active somewhere. The call rests on the fitted dose curve; in most records, active means well fitted curve in the direction sought with a large enough effect; inconclusive means small, poorly fitted or top-dose-only effect, or another doubt; inactive means no such curve, though single readings can be large; an effect the other way counts as inactive or inconclusive. Potency means the concentration at half of the fitted maximal effect.
SMILES,G9a inh,BAZ2B block,12-LOX inh,PLK1 PBD inh,JMJD2A Tudor,HP1b chromo inh
COc1cc(NC(=O)CN(C)Cc2cccc(F)c2)c(C)cc1[N+](=O)[O-],4%,-14%,0%,27µM*,-26%,-16%
CCS(=O)c1scc(-c2ccc(Cl)cc2)c1C#N (configuration not stated),50µM*,2%,163%,-12%,-3%,27%
O=C(COC(=O)c1ccccn1)c1cccc(Br)c1,·,18µM*,-16%,-14%,13µM*,19%
Cc1cc2c(SCC(=O)N3CCN(c4ccccc4)CC3)ncnc2s1,-20%,3%,-2%,1%,-5%,15%
CC(C)c1ccc(NC(=S)Nc2ccc3[nH]c(=O)[nH]c3c2)cc1,-42%,-20%,?,-17%,-22%,-5%
Cc1ccc(CNc2oc(COc3ccccc3Cl)nc2C#N)cc1,?,-38%,12%,-3%,-33%,2%
CCOC(=O)c1cc(CC)sc1N1C(=O)CC(Sc2ncccc2C(=O)O)C1=O (configuration not stated),25µM*,-22%,2%,-1%,-6%,54%
CCNc1ccc(S(=O)(=O)NCCN(C)C)cc1[N+](=O)[O-],-4%,·,1%,-14%,0%,9%
O=C(Nc1nc2c(F)cc(F)cc2s1)c1ccco1,-12%,4%,29%,-17%,-15%,20%
CCOc1ccc(-c2nnc(-c3cccs3)o2)cc1OCC,1%,1%,4%,19µM*,?,-6%
CCCCCC1(C(=O)OCC)CC(CSC(=N)N)OC1=O (configuration not stated),-40%,-8%,-15%,30µM*,-5%,4%
Cc1nn(C)c(C)c1-c1ccnc(NCC2CC(=O)N(C3CCCC3)C2)n1 (configuration not stated),·,·,80%,·,·,·
Cc1cc(C)nc(N/N=C2/CCSc3ccc(F)cc32)n1,35µM*,-18%,6%,-6%,-40%,30%
CCc1ccc(C2c3c(-c4ccccc4)n[nH]c3C(=O)N2c2ccc(C(=O)O)cc2)cc1 (configuration not stated),-3%[59 µM],·,40µM*,·,-27%,24%
O=C(CSc1ccc2nnc(-c3ccccn3)n2n1)Nc1nccs1,-6%,·,?,3%,32µM*,53%
CN(CC(=O)NCCCN1CCOCC1)S(=O)(=O)c1cc(Cl)ccc1Cl,·,-6%,0%,-1%,-6%,21%
Nn1c(COc2cccc(Br)c2)nnc1SCC(=O)N1CCc2ccccc2C1,40µM*,-10%,0%,-9%,-16%,52%
O=C(Cn1cc(C(=S)N2CCOCC2)c2ccccc21)N1CCOCC1,-1%[59 µM],3%,?,-14%,3%,24%
CCN1CCc2c(sc(NC(=O)c3ccc(C(=O)c4ccccc4)cc3)c2C(N)=O)C1,71µM*,40µM*,?,-2%,?,8%
CCOc1ccc2nc(NC(=O)C(CCSC)NS(=O)(=O)c3cccs3)sc2c1 (configuration not stated),?,?,·,-14%,56µM*,45%
CN(C)S(=O)(=O)c1cccc(NC(=O)c2ccncc2)c1,0%[59 µM],3%,-11%,-7%,-19%,2%
COc1ccc(-c2cc(C(=O)Nc3c(C)nn(Cc4ccccc4C)c3C)no2)cc1,3%[59 µM],4%,-11%,·,-9%,17%
CC(=O)/C(N=Nc1c(C)n(C)n(-c2ccccc2)c1=O)=C(\C)O,-8%,?,-25%,1%,-4%,49%
Cc1c(NC(=O)CCC(=O)N2CCOCC2)c(=O)n(-c2ccccc2)n1C,12%[59 µM],2%,-19%,-4%,-6%,19%
C[C@H](NC(=O)c1nc[nH]c1C(=O)NCCCCCNC(=O)OC(C)(C)C)C(=O)OCc1ccccc1,7%[12.7 µM],-5%,4%,1%,-22%,58%
